# From PubChem BioAssay AID2073 (Sanford-Burnham Center for Chemical Genomics, 2009)
# Hit rate of the full screen: of about 290,000 compounds, about 570 (0.2%) were called active. Roughly 1% stayed inconclusive and do not appear here. Cut-off read from the data, not from the text of the source: active = inhibition mostly above about 51% (no sharp cut-off); inconclusive = no clear call, values can overlap the other calls; inactive = mostly below about 53%. Only a selection was taken, and actives are over-represented in it overall.
# Biological target: Voltage-dependent N-type calcium channel subunit alpha-1B (Homo sapiens) (UniProt Q00975)
# Sequence (Q00975 whole entry, looked up): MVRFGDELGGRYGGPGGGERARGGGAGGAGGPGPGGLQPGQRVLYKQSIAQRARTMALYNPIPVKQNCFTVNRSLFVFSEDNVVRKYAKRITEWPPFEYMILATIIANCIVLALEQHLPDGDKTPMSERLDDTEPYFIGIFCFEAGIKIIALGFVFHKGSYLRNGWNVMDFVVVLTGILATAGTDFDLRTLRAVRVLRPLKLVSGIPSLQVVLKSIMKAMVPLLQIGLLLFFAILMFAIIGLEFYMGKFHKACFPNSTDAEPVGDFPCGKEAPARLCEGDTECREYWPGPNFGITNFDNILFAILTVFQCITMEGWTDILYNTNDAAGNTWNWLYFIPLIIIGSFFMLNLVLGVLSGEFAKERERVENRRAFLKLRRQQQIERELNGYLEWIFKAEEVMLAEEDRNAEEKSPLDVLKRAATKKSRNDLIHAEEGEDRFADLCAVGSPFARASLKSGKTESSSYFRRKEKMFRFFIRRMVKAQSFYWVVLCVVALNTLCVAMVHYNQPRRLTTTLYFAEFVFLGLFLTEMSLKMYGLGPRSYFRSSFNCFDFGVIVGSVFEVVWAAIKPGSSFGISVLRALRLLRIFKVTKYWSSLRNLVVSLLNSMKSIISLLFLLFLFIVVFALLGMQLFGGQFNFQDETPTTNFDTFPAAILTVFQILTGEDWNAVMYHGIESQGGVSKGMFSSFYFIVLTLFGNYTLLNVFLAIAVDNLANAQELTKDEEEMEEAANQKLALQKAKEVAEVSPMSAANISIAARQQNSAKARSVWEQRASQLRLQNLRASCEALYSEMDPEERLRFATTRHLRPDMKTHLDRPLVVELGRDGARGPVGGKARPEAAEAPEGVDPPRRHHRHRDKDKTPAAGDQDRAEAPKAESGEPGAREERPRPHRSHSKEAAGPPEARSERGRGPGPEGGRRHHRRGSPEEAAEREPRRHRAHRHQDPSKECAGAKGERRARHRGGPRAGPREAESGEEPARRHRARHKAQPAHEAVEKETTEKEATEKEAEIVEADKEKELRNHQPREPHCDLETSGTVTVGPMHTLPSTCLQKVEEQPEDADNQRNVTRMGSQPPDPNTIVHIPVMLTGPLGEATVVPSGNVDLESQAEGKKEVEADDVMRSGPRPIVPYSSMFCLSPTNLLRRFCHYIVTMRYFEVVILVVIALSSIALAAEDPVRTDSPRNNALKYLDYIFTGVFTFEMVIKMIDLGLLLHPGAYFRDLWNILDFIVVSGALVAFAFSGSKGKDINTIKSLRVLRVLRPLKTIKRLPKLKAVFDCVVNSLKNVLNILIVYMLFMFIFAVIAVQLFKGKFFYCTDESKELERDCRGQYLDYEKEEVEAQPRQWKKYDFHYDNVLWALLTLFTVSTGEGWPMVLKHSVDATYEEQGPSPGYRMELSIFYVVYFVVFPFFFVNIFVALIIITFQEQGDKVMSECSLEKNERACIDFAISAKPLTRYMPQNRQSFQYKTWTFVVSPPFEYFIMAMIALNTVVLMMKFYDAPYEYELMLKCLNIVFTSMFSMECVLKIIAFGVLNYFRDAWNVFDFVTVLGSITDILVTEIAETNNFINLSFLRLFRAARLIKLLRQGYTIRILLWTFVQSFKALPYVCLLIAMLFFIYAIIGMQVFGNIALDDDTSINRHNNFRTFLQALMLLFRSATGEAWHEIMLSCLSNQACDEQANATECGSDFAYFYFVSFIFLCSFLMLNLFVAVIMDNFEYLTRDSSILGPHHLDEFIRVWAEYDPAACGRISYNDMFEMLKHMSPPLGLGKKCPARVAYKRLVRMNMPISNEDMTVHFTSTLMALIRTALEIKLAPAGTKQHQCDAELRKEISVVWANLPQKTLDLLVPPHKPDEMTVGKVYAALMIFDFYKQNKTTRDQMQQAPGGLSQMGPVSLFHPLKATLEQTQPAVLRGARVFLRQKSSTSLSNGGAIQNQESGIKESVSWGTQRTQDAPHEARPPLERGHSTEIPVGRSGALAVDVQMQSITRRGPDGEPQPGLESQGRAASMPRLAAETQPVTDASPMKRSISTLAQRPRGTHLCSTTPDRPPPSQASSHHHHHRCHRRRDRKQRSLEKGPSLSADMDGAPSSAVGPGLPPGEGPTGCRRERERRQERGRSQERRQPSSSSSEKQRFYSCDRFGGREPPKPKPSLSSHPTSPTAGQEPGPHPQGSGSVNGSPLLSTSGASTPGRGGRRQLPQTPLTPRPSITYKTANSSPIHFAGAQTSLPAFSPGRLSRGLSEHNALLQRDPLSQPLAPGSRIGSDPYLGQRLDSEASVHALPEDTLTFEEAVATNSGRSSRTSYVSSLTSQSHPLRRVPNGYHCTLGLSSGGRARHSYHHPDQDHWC
# Assay: disruptors of CaV2.2 binding to Mint1 – biochemical, HTRF (AID 2073)
# Details: HTRF protein-protein interaction, Mint1-CaV2.2, at 20 µM, stronger effect = higher value
# [1] = measured here: average of repeat tests
Structure (SMILES),inhibition,inhibition [1]
CC(C)(C)C1CCC(=NNC(=O)C(=O)NC2CCCCC2)CC1 (configuration not stated),2.1% (inactive),–
Cc1ccc(C(=S)NCS(=O)(=O)c2ccc(C)cc2)cc1,28% (inactive),–
CCOC(=O)c1ccc(N2C(=O)c3n[nH]c(-c4ccco4)c3C2c2ccc([N+](=O)[O-])cc2)cc1 (configuration not stated),71.1% (active),–
COc1cc(OC)c(NC(=O)c2ccc3c(SCC(=O)O)c4c(nc3c2)CCCC4)cc1Cl,44.9% (inactive),–
COc1ccc(C2(C)NC(=O)N(CC(=O)Nc3ccc(S(=O)(=O)N4CCCC4)cc3)C2=O)cc1 (configuration not stated),4.9% (inactive),–
COC(=O)c1sccc1NC(=O)c1ccc(C)o1,19.2% (inactive),–
COc1ccc(Cn2c3nc4ccccc4nc3c3c(=O)n(Cc4ccco4)c(C)nc32)cc1,18.4% (inactive),–
Cc1ccc(N2C(=O)N3[C@H](c4ccc(F)cc4)[C@@H]4C(=O)N(C5CCCCC5)C(=O)[C@@H]4[C@]3(C)C2=O)cc1,3.5% (inactive),–
C(=C\c1nc2ccccc2[nH]1)/c1ccccc1,5.8% (inactive),–
Cc1ccnc(NS(=O)(=O)c2ccc(NC(=O)C3CCCO3)cc2)n1 (configuration not stated),-3% (inactive),–
COc1ccc(NC(=O)c2cc3c(CO)cnc(C)c3oc2=Nc2cccc(F)c2)c(OC)c1,11.2% (inactive),–
Cc1c(CCC(=O)O)c(=O)oc2cc(OCc3cccc(F)c3)ccc12,16.2% (inactive),–
COc1ccc(-c2nn(-c3ccccc3)cc2/C=C(/C#N)C(N)=O)cc1[N+](=O)[O-],54.4% (active),–
CCN=C1NN=C(c2cc(C)n(Cc3ccco3)c2C)CS1,57.5% (active),–
Nc1nnnn1/N=C/c1ccccc1OCc1ccc(Cl)cc1,0.5% (inactive),–
Cc1ccc(-n2ncc3c2CCCC3NC(=O)CCn2ccnc2C)cc1C (configuration not stated),-3.7% (inactive),–
CCCCc1c(C)c(C#N)c2[nH]c3ccccc3n2c1=O,16.9% (inactive),–
O=C(NCc1ccc(Cl)cc1)c1nccnc1CO,11.8% (inactive),–
COC(=O)C1C(=O)NC(SC)=C(C#N)C1c1ccccc1F (configuration not stated),8% (inactive),–
NC(=S)n1[nH]c(-c2ccc([N+](=O)[O-])cc2)c(N=Nc2cccc(Cl)c2)c1=O,64.1% (inactive),12.7%
Cc1cc(C(=O)OCC(=O)Nc2cc(S(=O)(=O)N(C)C)ccc2C)c2ccccc2n1,-2.8% (inactive),–
CCC(=O)Nc1ccc(C(=O)CSc2nc3ccc(C)cc3[nH]2)cc1,32.1% (inactive),–
COc1cc2c(cc1NC(=O)C(C)N1CCN(S(=O)(=O)c3ccc(C)c(C)c3)CC1)oc1ccccc12 (configuration not stated),12.7% (inactive),–
O=C(Nc1ccc2c(c1)nc1n2CCN(C2CCCCC2)C1)NC1CCCCC1,11.3% (inactive),–

Structure (SMILES),inhibition,inhibition [1]
COc1cc(/C=C2\SC(N)=NC2=O)ccc1OCC(=O)Nc1ccc(C)cc1,61.4% (active),–
COCCCNC(=O)c1cccn2c(=O)c3cc4ccccc4cc3nc12,-3.3% (inactive),–
COCc1c(C(=O)OCC(=O)NCCN2C(=O)CSC2=O)oc2ccccc12,1.8% (inactive),–
CNC(=S)Nc1ccc(Nc2ccccc2)cc1,-5.3% (inactive),–
CC(=O)NNC(=O)c1sc(=S)n2c1[nH]c(=O)c1sccc12,46.1% (inactive),–
COc1ccccc1N1CCN(C(=O)C2CCN(C(=O)c3cccc(Cl)c3)CC2)CC1,6.4% (inactive),–
O=C1/C(=C/c2ccco2)Cc2ccccc21,11.1% (inactive),–
COc1ccc2c(C(=O)CN3CCSCC3)c[nH]c2c1,25.2% (inactive),–
CC(/C=N/NC(=O)c1cc(-c2ccccc2)nc2ccccc12)=C\c1ccco1,52.6% (active),–
COc1ccc(OC)c(C2CC(=O)N3CN(c4cccc(Cl)c4)CSC3=C2C#N)c1 (configuration not stated),37.5% (inactive),–
CCc1ccc(C2CC(=O)N3CN(c4ccccc4)CSC3=C2C#N)cc1 (configuration not stated),88% (inactive),42.4%
O=C(CN1CCCCCC1=O)N1CCN(S(=O)(=O)c2cccs2)CC1,14.5% (inactive),–
CCOc1ccc(S(=O)(=O)NCc2cccnc2)cc1C(C)C,1.4% (inactive),–
Cc1cc(C)nc(Nc2ncc(O)n2-c2ccc(C)c(Cl)c2)n1,6% (inactive),–
CCOC(=O)c1cc2c(=O)n3ccccc3nc2n(Cc2ccco2)c1=NC(=O)c1ccc(OC)cc1OC,66.1% (active),–
COc1cc(Cl)c(C)cc1NC(=O)c1ccc2c(SCC(=O)O)c3c(nc2c1)CCCC3,53.2% (active),–
O=C(O)C(Cc1c[nH]c2ccccc12)NS(=O)(=O)c1ccc(Br)cc1 (configuration not stated),-0.4% (inactive),–
CNC(=O)COC(=O)c1cc(-c2ccco2)nc2ccccc12,66.4% (active),–
Cc1cccc(OCC(=O)N/N=C/C=C/c2ccco2)c1,59.6% (inactive),16%
Cc1ccc(S(=O)(=O)N2CCN(C(=O)c3ccc(Cl)nc3)CC2)cc1,3% (inactive),–
CCc1ccc(NC(=O)Cn2nnc(C(=O)NCc3cccs3)c2N)cc1,26.5% (inactive),–
CC1CC(C)CN(C(=O)c2ccc3c(c2NCCO)C(=O)c2ccccc2C3=O)C1 (configuration not stated),59% (active),–
O=C(/C=C/c1ccco1)Nc1nc(-c2ccccn2)cs1,54.1% (active),–
O=C(N/N=C/c1ccc([N+](=O)[O-])o1)c1cn(-c2ccccc2)nc1-c1ccc(Cl)cc1,67.5% (active),–

Structure (SMILES),inhibition,inhibition [1]
Cc1nn(CC(=O)NCC2CCCO2)c(C)c1[N+](=O)[O-] (configuration not stated),5.2% (inactive),–
CCC(C)NC(=S)N(CCc1ccccc1)Cc1cc2cc(OC)c(OC)cc2[nH]c1=O (configuration not stated),7.1% (inactive),–
Cc1ccccc1OCC(=O)N/N=C/c1ccc([N+](=O)[O-])o1,6.4% (inactive),–
Cc1ccc2c(c1)C1C=CCC1C(C(=O)O)N2 (configuration not stated),39.2% (inactive),–
O=C(N/N=C/c1ccc([N+](=O)[O-])o1)c1cc(-c2ccncc2)nc2ccccc12,20.1% (inactive),–
CC(=O)c1cccc(Nc2nc(-c3ccccc3)cs2)c1,0.5% (inactive),–
CC1CCN(C(=O)c2ccc3c(c2NCCO)C(=O)c2ccccc2C3=O)CC1,-7.6% (inactive),–
N#C/C(=C/c1ccc(N2CCOCC2)o1)c1ccc(Cl)cc1,51.9% (active),–
Cc1nnc(NC(=O)Nc2cccc(Cl)c2)s1,-1.9% (inactive),–
COC(=O)N/N=C/c1cc(N=Nc2ccccc2)ccc1O,23.6% (inactive),–
CC1(C(=O)N2CC3(CC(c4cccc([N+](=O)[O-])c4)=NO3)C[C@H]2C(=O)NCC(N)=O)CC1 (some centres not stated),-4.4% (inactive),–
NC(=O)C1CCN(CC(=O)c2c[nH]c3ccc(F)cc23)CC1,1.6% (inactive),–
CCCCCCC(=O)N(O)C1CC(=O)N(c2ccc(C)cc2)C1=O (configuration not stated),12.5% (inactive),–
Cc1ccc2nc(NC(=O)CN3CCOCC3)sc2c1,-0.6% (inactive),–
O=C(O)c1cccc(-c2ccc(/C=c3/sc4nc5ccccc5n4c3=O)o2)c1,26.7% (inactive),–
N/C(Cc1ccc(Cl)cc1Cl)=N\OC(=O)c1ccc(Br)o1,7.7% (inactive),–
Nc1nc(N2CCN(c3ccccc3)CC2)n[nH]1,-13.2% (inactive),–
CC(C)N(C(=O)Nc1ccc2nsnc2c1)C(C)C,60.7% (active),–
O=C(Nn1cnnc1)c1csc2ccccc12,-11.1% (inactive),–
O=C1C(Cc2ccccc2)NC(=S)N1Cc1ccccc1 (configuration not stated),-4.6% (inactive),–
O=C(c1cccc(C(=O)N(c2ccccn2)C2CCCCC2)c1)N(c1ccccn1)C1CCCCC1,-10.9% (inactive),–
Cc1ccc(Nc2nc(-c3ccc(C)cc3)c(CC(=O)O)s2)cc1,14.4% (inactive),–
COc1ccc(C2Nc3cccc4cccc(c34)N2)cc1Br,25.7% (inactive),–
CCN1CCN(CCCNC(=O)Cn2nc(C)n3nc(-c4ccccc4)cc3c2=O)CC1,12.1% (inactive),–

Structure (SMILES),inhibition,inhibition [1]
Cc1ccc(Nc2c(-c3ccccn3)nc3cc(C)ccn23)cc1,50.4% (active),–
C#CCOCCOCCOCCNc1nc(N2CCN(C(=O)[C@H](Cc3ccc(O)cc3)n3cc([C@@H](N)CC(C)C)nn3)CC2)nc(N2CCN(C(=O)[C@H](Cc3cc4ccccc4[nH]3)n3cc([C@@H](N)CC(C)C)nn3)CC2)n1,22.3% (inactive),–
O=C(c1ccccc1)c1ccc2nc(-c3ccco3)c(-c3ccco3)nc2c1,76.5% (active),–
O=C(O/N=C(\c1ccccc1)c1ccncc1)c1ccccc1F,-7.6% (inactive),–
CS(=O)(=O)Nc1cccc2[nH]ncc12,6.1% (inactive),–
O=C(N/N=C/c1ccc[nH]1)c1ccc(O)cc1,38.2% (inactive),–
NC(=O)c1sc(=S)n2c1[nH]c(=O)c1sccc12,51.8% (active),–
COc1ccc(/C=C2/SC(=O)N(CCC(=O)Nc3ccc(S(=O)(=O)Nc4nccs4)cc3)C2=O)cc1,53% (active),–
COc1ccc(N2C(=O)N(Cc3ccccc3F)c3ccccc3S2(=O)=O)cc1,-1.5% (inactive),–
Cc1ccc(NS(=O)(=O)c2ccc(OCC(=O)N3CCOCC3)cc2)cc1,-10.3% (inactive),–
COCCCNC(=O)Cn1nnc(-c2ccc(NC(=O)c3ccc(F)cc3)cc2)n1,25.2% (inactive),–
Cc1ccc2c(Cl)c(C(=O)NCC(c3ccco3)N3CCCC3)sc2c1 (configuration not stated),3% (inactive),–
O=C(Nc1ccc(C2=NCCN2)cc1)c1ccc(C(=O)Nc2ccc(C3=NCCN3)cc2)c(Cl)c1,51.6% (active),–
O=C(NC1CC1)c1cc(-c2ccco2)nc2ccccc12,38.6% (inactive),–
Cc1cccc(Oc2sc(C(=O)c3ccccc3)c(N)c2C#N)c1C,4.2% (inactive),–
Cc1ccc(NC(=O)c2c3c(nc4ccccc24)CCC3)cc1S(=O)(=O)N(C)C,53.6% (inactive),31.4%
Cc1cc(N2CCC(C(=O)NC3CCCCC3)CC2)nc(-c2ccccc2)n1,-4% (inactive),–
CC(=O)Oc1cc(O)c2c(c1)OC(c1ccc(OC(C)=O)c(OC(C)=O)c1)C(OC(C)=O)C2=O (configuration not stated),8.9% (inactive),–
CCOC(=O)c1c(O)cc(C)cc1Nc1ccccc1,14.3% (inactive),–
Nc1nc(N)c(N=Nc2ccc(S(N)(=O)=O)cc2)c(=O)[nH]1,13.6% (inactive),–
O=c1cc(O)c2sc(Nc3ccc(F)c(Cl)c3)nc2[nH]1,86.3% (active),–
